The values below come from the supplement of paper PMC7156485.

Where “and” joins values, the source holds several entries; their conditions need not be identical. Equal values may be shown once.
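Further: TDF is a line of transformed human dermal fibroblasts of mesenchymal origin.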

The assay deals with TDF. Briefly: H1.0 immunofluorescence intensity relative to DMSO (% of DMSO); higher = stronger H1.0 induction, active = 120 or more. The following applies: concentration: 10 µM; 24 h. The method, boiled down:
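After 24 h at 37 °C with compounds at 10 µM, in triplicate, HCC1569 and TDF cells were fixed with 3.7% formaldehyde. Immunostaining used a rabbit anti-H1.0 antibody and an AlexaFluor 647 secondary, with DAPI, and six fields per well were imaged at ×10. H1.0 nuclear intensity or cell number is presented as percent of the plate control, from the median of replicates, with HCC1569 values smoothed for positional effects.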
`NC(N)=S` [Thiourea]: the H1.0 immunofluorescence intensity is 92.6 (inactive). For `COc1cc2c(cc1OC)C1C(C)c3ccc(OC)c(OC)c3CN1CC2` (stereo not given) [Corydaline] the value was 94.4 (inactive). As for `CCC=CCC=CCC=CCC=CCC=CCC=CCCC(=O)O` [Docosahexaenoic acid], the H1.0 immunofluorescence intensity is 104 (inactive). As for `Nc1c(C(=O)O)c2nc3c(C(=O)O)cccc3oc-2cc1=O` [2-amino-3-oxo-3H-phenoxazine-1,9-dicarboxylic acid], the figure is 110 (inactive). For `COC(=O)C1=COC(C)C2CN3CCc4c([nH]c5ccccc45)C3CC12` (stereo not given) [Teterahydroalstonine] the value was 98.8 (inactive); for `CC1C(=O)OC2CC34C5CC(C(C)(C)C)C36C(OC(=O)C6O)OC4(C(=O)O5)C21O` (stereo not given) [Ginkgolide A], 92.3 (inactive). Take `Cl.Clc1cccc(Cl)c1NC1=NCCN1` [Clonidine.HCl]: the H1.0 immunofluorescence intensity is 84.7 (inactive). On to `COc1ccc2c(c1OC)C(=O)OC2C1c2c(cc3c(c2OC)OCO3)CCN1C.Cl` (stereo not given) [Noscapine hydrchloride], for which the H1.0 immunofluorescence intensity was 97.1 (inactive). `CC1(C)CCC(C)(C)c2cc(C3(c4ccc(C(=O)O)cc4)OCCO3)ccc21`: the H1.0 immunofluorescence intensity is 92.3 (inactive). For `CNCCCC12CCC(c3ccccc31)c1ccccc12.Cl` [Maprotiline hydrochloride], the H1.0 immunofluorescence intensity is 106 (inactive).

For the compound `CC(=O)OCC1=C(C(=O)[O-])N2C(=O)C(NC(=O)Cc3cccs3)C2SC1.[Na+]` (stereo not given) [Cephalothin sodium], the H1.0 immunofluorescence intensity was 89.4 (inactive). Turning to `CC(C)c1cccc(O)c(=O)c1` [Hinokitiol], the H1.0 immunofluorescence intensity was 89.5 (inactive). For `Cc1cc2ncc(-c3ccccc3)nc2cc1C` the value was 96 (inactive); for `CC1COC2=C1C(=O)C(=O)c1c2ccc2c1CCCC2(C)C` (stereo not given) [Cryptotanshinone], 106 (inactive); for `CCCCCCCCCCCCCCCCCCOCC(COP(=O)([O-])OCC[N+](C)(C)C)OC` (stereo not given) [1-Octadecyl-2-methylglycero-3 PC], 96.6 (inactive).

As to `CCCCCC#CCC(O)C=CC=CC=CC(O)CCCC(=O)O` (stereo not given) [14,15-Dehydroleukotriene B4], the H1.0 immunofluorescence intensity was 105 (inactive). As for `Cc1ccc(S(=O)(=O)N2c3ccccc3Oc3ccccc32)cc1` [10-[(4-methylphenyl)sulfonyl]-10H-phenoxazine], the figure is 161 (active); as for `C=C1NC(=O)C2=C(CCSC2)N1`, 95.5 (inactive); as for `N#CC(=Cc1ccc(O)c(O)c1)C(=O)NCc1ccccc1`, 91.1 (inactive). For `CC1CCC2(C(=O)O)CCC3(C)C(=CCC4C5(C)CC(O)C(O)C(C)(CO)C5CCC43C)C2C1C` (stereo not given) [Asiatic acid] the value was 101 (inactive); for `CC(=O)C1CCC2C3CC=C4CC(O)CCC4(C)C3CCC12C` (stereo not given) [Pregnenolone], 95.7 (inactive); for `OC[C@H]1NC[C@@H](O)[C@@H]1O` [1,4-Dideoxy-1,4-imino-D-arabinitol], 88.6 (inactive). As for `N#CC(=C(N)Sc1ccccc1N)C(C#N)=C(N)Sc1ccccc1N`, the figure is 94 (inactive) and 88.9 (inactive); as for `CCOC(=O)C=Cc1ccc(O)c(OC)c1` [Ferulic acid ethylester], 90.2 (inactive).

With `N[C@@H](Cc1ccc(O)c(I)c1)C(=O)O` [3-Iodo-L-tyrosine], the H1.0 immunofluorescence intensity is 87.8 (inactive).

Turning to `O=S(=O)(NCc1ccccn1)c1ccc(Br)c2ccccc12` [4-bromo-N-(2-pyridinylmethyl)-1-naphthalenesulfonamide], the H1.0 immunofluorescence intensity is 96.2 (inactive).

Turning to `CC1(C)SC2C(NC(=O)C(N)c3ccc(O)cc3)C(=O)N2C1C(=O)O` (stereo not given) [Amoxicillin], the H1.0 immunofluorescence intensity was 105 (inactive). On to `COc1c2ccoc2cc2oc(=O)ccc12` [Bergapten], for which the H1.0 immunofluorescence intensity is 102 (inactive).

As for `CCC(C)C(CC)C(N)=O` (stereo not given) [2-ethyl-3-methylpentanamide], the H1.0 immunofluorescence intensity was 92.3 (inactive). As for `CN(C)C(=O)N=NC(=O)N(C)C` [N,N,N',N'-Tetramethylazodicarboxamide], the figure is 91.5 (inactive). As for `CCC1(O)CC2CN(CCc3c([nH]c4ccccc34)C(C(=O)OC)(c3cc4c(cc3OC)N(C)C3C(O)(C(=O)OC)C(OC(C)=O)C5(CC)C=CCN6CCC43C65)C2)C1.O=S(=O)(O)O` (stereo not given) [Vinblastine sulfate], the figure is 156 (active); as for `N#CC(=Cc1ccc(O)c(O)c1)C(=O)NCCCc1ccccc1` [Tyrphostin AG 555], 88.6 (inactive).

For `COc1cc2c(cc1OC)-c1cc(=Nc3c(C)cc(C)cc3C)n(C)c(=O)n1CC2.Cl` [Trequinsin.HCl], the H1.0 immunofluorescence intensity is 92.8 (inactive). On to `CCCC(CCC)C(=O)[O-].[Na+]` [Valproic acid sodium], for which the H1.0 immunofluorescence intensity was 95 (inactive). For `CC(O)C(=O)C1=Nc2c([nH]c(N)nc2=O)NC1` (stereo not given) [Sepiapterin] the value was 97.4 (inactive); for `Cl.O=C(NCCCCN1CCN(c2cccc(Cl)c2Cl)CC1)c1ccc2c(c1)Cc1ccccc1-2`, 96.4 (inactive).

Regarding `COc1cc(O)c(C(=O)C=Cc2ccccc2)c(OC)c1` [Flavokawain B], the H1.0 immunofluorescence intensity was 93.6 (inactive). As for `COc1ccc(-c2cc(=O)c3ccc(O)cc3o2)cc1` [Pratol], the figure is 94 (inactive); as for `NC(C(=O)NC1C(=O)N2C(C(=O)O)=C(Cl)CSC12)c1ccccc1` (stereo not given) [Cefaclor], 103 (inactive); as for `CN1CCN(C2=Nc3ccccc3Sc3ccc(Cl)cc32)CC1` [Clothiapine], 94 (inactive).
